# High-throughput results as filed in PubChem.
# A selection: hits, their analogues and other compounds. The true share with any hit is near 8.7%.
# BAZ2B inh: BAZ2B (human) inhibition; Potency, µM (top dose mostly 114 µM), for inactives: at the highest dose activity change, negative = inhibition, usual class: inhibitors; 4.4% of 360,000 active; AlphaScreen BAZ2B-H3K14Ac peptide displacement; AID 504333; Q9UIF8; also: % is scaled to controls: 0 for no effect and ±100 for the full control effect; nearly all actives have a fitted effect of over 60% in size
# Target sequence (Q9UIF8 whole entry, looked up): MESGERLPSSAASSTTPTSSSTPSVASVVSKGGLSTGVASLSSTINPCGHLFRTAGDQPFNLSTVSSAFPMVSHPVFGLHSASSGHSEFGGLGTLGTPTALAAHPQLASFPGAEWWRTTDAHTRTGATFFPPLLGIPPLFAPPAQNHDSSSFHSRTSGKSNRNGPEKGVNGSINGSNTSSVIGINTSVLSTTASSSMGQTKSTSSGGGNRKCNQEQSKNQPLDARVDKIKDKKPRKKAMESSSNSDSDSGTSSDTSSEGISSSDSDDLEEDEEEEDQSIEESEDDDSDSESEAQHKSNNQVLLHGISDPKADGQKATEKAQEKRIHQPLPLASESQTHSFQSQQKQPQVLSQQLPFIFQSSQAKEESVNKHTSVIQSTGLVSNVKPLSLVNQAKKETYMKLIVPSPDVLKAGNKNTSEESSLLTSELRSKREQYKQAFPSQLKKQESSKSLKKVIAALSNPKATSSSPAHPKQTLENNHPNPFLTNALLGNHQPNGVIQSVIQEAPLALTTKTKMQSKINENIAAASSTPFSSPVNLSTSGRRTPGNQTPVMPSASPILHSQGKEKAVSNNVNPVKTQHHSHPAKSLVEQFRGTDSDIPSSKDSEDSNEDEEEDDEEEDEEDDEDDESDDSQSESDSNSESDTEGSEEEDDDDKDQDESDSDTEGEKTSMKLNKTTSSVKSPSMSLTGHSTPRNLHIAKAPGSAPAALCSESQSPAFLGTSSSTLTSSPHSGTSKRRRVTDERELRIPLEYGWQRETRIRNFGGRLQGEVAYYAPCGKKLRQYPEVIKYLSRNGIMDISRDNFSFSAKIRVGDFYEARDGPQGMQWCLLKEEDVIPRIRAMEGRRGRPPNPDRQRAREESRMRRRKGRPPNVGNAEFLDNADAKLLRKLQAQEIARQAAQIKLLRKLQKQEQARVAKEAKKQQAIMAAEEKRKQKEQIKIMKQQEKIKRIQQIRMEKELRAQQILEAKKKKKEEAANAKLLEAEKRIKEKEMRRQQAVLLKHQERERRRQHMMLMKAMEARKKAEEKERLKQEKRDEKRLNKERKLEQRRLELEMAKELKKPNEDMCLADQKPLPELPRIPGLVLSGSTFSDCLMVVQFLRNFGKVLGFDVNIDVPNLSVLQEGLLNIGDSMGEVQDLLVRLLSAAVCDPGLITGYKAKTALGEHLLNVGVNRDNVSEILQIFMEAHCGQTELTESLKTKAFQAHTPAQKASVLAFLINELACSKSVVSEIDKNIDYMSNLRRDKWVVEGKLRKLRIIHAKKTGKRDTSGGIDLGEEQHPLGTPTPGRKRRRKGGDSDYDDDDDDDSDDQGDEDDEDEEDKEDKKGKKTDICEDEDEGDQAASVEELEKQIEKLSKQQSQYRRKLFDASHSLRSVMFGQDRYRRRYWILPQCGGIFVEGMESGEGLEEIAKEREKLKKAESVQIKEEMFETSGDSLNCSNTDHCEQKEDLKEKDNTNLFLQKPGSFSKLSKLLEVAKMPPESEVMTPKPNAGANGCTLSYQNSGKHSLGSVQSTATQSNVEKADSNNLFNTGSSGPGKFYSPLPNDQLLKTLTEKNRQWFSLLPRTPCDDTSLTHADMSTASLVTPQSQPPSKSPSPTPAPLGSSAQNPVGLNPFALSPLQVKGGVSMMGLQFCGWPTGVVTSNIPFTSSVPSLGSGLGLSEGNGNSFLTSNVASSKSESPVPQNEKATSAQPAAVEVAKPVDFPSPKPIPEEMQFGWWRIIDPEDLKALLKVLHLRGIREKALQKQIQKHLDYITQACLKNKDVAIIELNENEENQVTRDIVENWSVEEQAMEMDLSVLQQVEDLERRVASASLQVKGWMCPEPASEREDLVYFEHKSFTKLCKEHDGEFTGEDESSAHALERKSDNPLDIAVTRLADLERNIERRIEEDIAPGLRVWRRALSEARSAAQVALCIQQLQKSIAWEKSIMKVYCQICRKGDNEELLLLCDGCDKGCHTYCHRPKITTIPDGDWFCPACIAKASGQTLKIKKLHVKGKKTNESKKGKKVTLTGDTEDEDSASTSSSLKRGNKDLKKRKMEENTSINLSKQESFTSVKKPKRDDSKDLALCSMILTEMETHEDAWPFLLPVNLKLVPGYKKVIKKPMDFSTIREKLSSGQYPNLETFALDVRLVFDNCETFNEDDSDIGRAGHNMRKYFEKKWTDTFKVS
#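 BAZ2B (50 nM) with biotin-H3(5-23)K14Ac peptide (50 nM) in PBS pH 7.4, 0.01% Tween-20, preformed 30 min, then compound 30 min at room temperature; top concentration 110uM. AlphaScreen streptavidin donor/nickel chelate acceptor beads (10 ug/mL final), 20 min dark, signal read.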
# JMJD2A Tudor inh: inhibitors of human JMJD2A Tudor domain. 4.4% of 390,000 active. O75164. AlphaScreen JMJD2A-Tudor / H3K4me3 peptide binding. Potency, µM (highest dose often 114 µM), for inactives: at the highest dose activity change, negative = inhibition, actives largely listed as inhibitors; also: % is scaled to controls: 0 for no effect and ±100 for the full control effect; nearly all actives have a fitted effect of over 50% in size
# HP1b binding inh: inhibitors of HP1-beta chromodomain binding to methylated histone tails; AlphaScreen HP1-beta / biotin-H3K9me3 peptide binding; Potency, µM (series often up to 114 µM), for the others: top-dose activity change, negative = inhibition, usual class: inhibitors; 0.56% of 390,000 active; AID 540317; also: nearly all actives have a fitted effect of over 70% in size
#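 Compound inhibition of the preformed complex between 50 nM HP1-beta and 50 nM biotinylated H3K9me3 peptide was read by AlphaScreen. Buffer was PBS pH 7.4 with 0.01% Tween-20. Incubations ran 30 min at room temperature, with 10 ug/mL donor/acceptor beads.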
# 12-LOX inh: blocks human arachidonate 12S-lipoxygenase; P18054; purified 12hLO, xylenol orange hydroperoxide absorbance; Potency, µM (highest dose often 108 µM), for inactives: at the top dose activity change, negative = inhibition, actives largely listed as inhibitors; 1.1% of 580,000 active; also: % is scaled to controls: 0 for no effect and ±100 for the full control effect
#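 Purified human 12hLO (150 nM final) in 25 mM Hepes, 0.01% Triton X-100, pH 7.0 was preincubated 15 min at room temperature with compound. Then 40 uM arachidonic acid was added, 30 min. Hydroperoxide was read by Fe-XO absorbance ratio 573/405 nm.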
# Sfp PPTase inh: inhibitors of Bacillus subtilis Sfp phosphopantetheinyl transferase; AID 1490; Biochemical Sfp PPTase activity, qHTS; 3.5% of 310,000 active; Potency, µM, without a hit: largest response in the series, negative = inhibition, usual class: inhibitors; Q9F4F7;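 also: the enzyme is Sfp with the accession as filed and its product quenches rhodamine fluorescence; 0% = enzyme reaction without inhibitor and -100% = no enzyme wells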
#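 Step 1, compound plus 15 nM Sfp-PPTase, 15 min, room temperature. Step 2, add rhodamine-CoA (5 uM) and BHQ-2-YbbR (12.5 uM). Step 3, read 525/598 nm fluorescence at 0 and 30 min.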
# G9a block: inhibitors of human histone lysine methyltransferase G9a; Q96KQ7; G9a H3K9 monomethylation, AlphaScreen, 2 h; Potency, µM (doses to about 102 µM), inactives show at the highest dose activity, negative = inhibition, actives largely listed as inhibitors; 8.8% of 350,000 active; AID 504332; also: % is scaled to controls: 0 for no effect and ±100 for the full control effect; nearly all actives have a fitted effect of over 75% in size
#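 Signal arises when biotinylated H3K9 peptide, once monomethylated, bridges streptavidin donor and antibody-captured acceptor beads. Enzyme at 20 nM was preincubated 15 min with test compounds; peptide 500 nM and SAM 20 uM then reacted for 2 h.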
# * hit, by the source's call; ? = inconclusive; · = not tested or not shown; ! = not confirmed by another sample; [ ] = another dose, or the depositor's remark. Calls follow the shape of the dose curve; as a rule, active = well fitted curve in the direction sought with a large enough effect; inconclusive = small, poorly fitted or top-dose-only effect, or another doubt; inactive = no such curve, though single readings can be large; an effect the other way counts as inactive or inconclusive. Potency is read from the fitted curve at half-maximal effect.
SMILES,BAZ2B inh,JMJD2A Tudor inh,HP1b binding inh,12-LOX inh,Sfp PPTase inh,G9a block
O=C(O)c1ccc2nc(-c3ccccc3)sc2c1,8.2%,-26.0%,15.9%,-16.3%,24.4%,11.0%[59 µM]
Cc1ccc(C)c(NC(=O)CSc2ncnc3nc[nH]c23)c1,-1.0%,-23.3%,20.6%,?,9.5%,?
CC(C)(C#N)C(=O)NCc1ccccc1OCc1ccccc1,·,·,·,0.0%,·,·
Cc1cc(=O)[nH]c(Nc2c(C)n(C)n(-c3ccccc3)c2=O)n1,-4.9%,1.1%,15.2%,-0.5%,14.7%,21.7%[12.7 µM]
CCC(c1nnnn1Cc1ccccc1)N1CCN(c2ccccc2)CC1 (stereo unspecified),-13.7%,-23.9%,7.6%,0.0%,-4.6%,-9.6%[12.7 µM]
CC(=O)Nc1ccc(S(=O)(=O)Nc2cccc3[nH]ncc23)cc1,-7.5%,-5.7%,6.1%,-0.8%,8.9%,0.8%
COc1ccc(C(=O)Nc2cccc(-c3nc4cccnc4s3)c2C)c(OC)c1,-24.8%,?,0.0%,-28.4%,·,11.2µM*
CC1CSc2nc3sc4c(c3c(=O)n21)CCCC4 (stereo unspecified),-2.3%,-30.3%,41.8%,?,?,20µM*
Oc1ccc(C(=S)N2CCN(Cc3ccccc3)CC2)cc1,-24.8%,?,?,-9.9%,15.8µM*,2.24µM*
CCCCCCCCCCOc1ccc(C(=O)O)cc1,·,·,·,10.0%,·,·
O=S(=O)(/C=C/c1ccccc1)N1CCOCC1,-1.8%,4.3%,33.7%,1.4%,10.4%,89.1µM*
COc1ccc(/C=C/c2ccc3cccc([N+](=O)[O-])c3n2)cc1OC,·,·,·,-3.4%,·,·
Cc1ccc(CN(C)C(=O)COC(=O)CSc2ccc(C(N)=O)cc2[N+](=O)[O-])cc1,-3.7%,-30.7%,28.3%,-15.7%,·,6.8%[0.501 µM]
CC(C)Oc1ccc(-c2cc(C(=O)NCCN3CCOCC3)c3ccccc3n2)cc1,?,13.0%,27.2%,0.0%,79.4µM*,-8.1%[0.501 µM]
COc1cccc(Nc2nc3ccccc3nc2NS(=O)(=O)c2ccc(Cl)cc2)c1,·,·,·,-24.7%,·,·
O=[N+]([O-])c1cccc(C2NCC(c3ccccc3Cl)c3c2[nH]c2ccccc32)c1 (stereo unspecified),35.5µM*,?,?,-25.1%,0.7%,39.8µM*
O=C(CC1C(=O)NCCN1C(=O)Nc1ccc(Cl)cc1)Nc1ccc(F)cc1 (stereo unspecified),-17.5%,-19.3%,1.3%,39.8µM*,17.7%,-3.7%
Cc1cc(C)c(C=Nc2cccc([N+](=O)[O-])c2C)c(C)c1,·,·,·,21.6%,·,·
CN(C)/C=N/c1sc2c(c1C#N)CCCC2,?,-32.2%,12.8%,-0.4%,44.7µM*,50.1µM*
Nc1ccc(OCCCc2c(N)nc(N)nc2N)cc1,-34.9%,56.2µM*,1.4%,6.6%,9.4%,?
CC(=O)c1cc(CN2C[C@H]3CC[C@@H]2CN(S(=O)(=O)N(C)C)C3)n(C)c1,·,·,·,61.4%,·,·
Cc1nccn1CC(=O)N/N=C/c1ccccc1O,44.7µM*,56.2µM*,28.8%,-10.3%,20.4%,·
S=c1[nH]nc(-c2ccccc2)o1,79.4µM*,-25.3%[11.4 µM],13.8%,28.4%,8.4%,?
COCCN=c1scc(-c2ccc3c(c2)NC(=O)CO3)n1/N=C(\C)c1ccc(O)cc1,28.2µM*,22.4µM*,?,?,89.1µM*,·
Cc1ncc2c(N3CC4CCC(C3)N4CC(F)(F)F)nc3ccccc3n12,·,·,·,-3.2%[6.33 µM],·,·
SMILES,BAZ2B inh,JMJD2A Tudor inh,HP1b binding inh,12-LOX inh,Sfp PPTase inh,G9a block
O=C(N1CCN([S+](=O)([O-])Cc2ccccc2)CC1)N1CC2CC(C1)[C@H]1CCCC(=O)N1C2 (stereo partly specified),·,·,·,0.7%,·,·
COC(Cc1ccccc1N1CCCC1=O)OC,?,-2.8%,33.7%,-2.0%,7.2%,56.2µM*
CCCn1c2ccccc2c2nnc(SCc3ccc(F)cc3)nc21,·,·,·,-17.2%,·,·
O=C(CCn1cc(Cl)cn1)N1CCOC(c2ccc(Cl)cc2)C1 (stereo unspecified),·,·,·,-8.8%,·,·
Brc1ccc(-c2cn3c4ccccc4nc3n2CCCN2CCCC2)cc1,·,·,·,10µM*,·,·
COc1cc2ccc(=O)oc2c(O)c1OCC=C(C)C,-33.3%,?,-11.0%,?,-1.6%,11.2µM*
COc1ccccc1N1CCN(Cc2nc3ccsc3c(=O)[nH]2)CC1,-7.1%,3.55µM*,9.1%,?,0.0%,-28.5%[59 µM]
COc1ccccc1OC(C)C(=O)Nc1cccc(-c2nc3ccccc3s2)c1 (stereo unspecified),2.3%,0.3%,18.5%,?,·,8.91µM*
COc1cc(C(=O)NNC(=S)NC(=O)/C=C/c2ccccc2)cc(OC)c1OC,-1.8%,-12.4%,-1.5%,?,13.9%,31.6µM*
COc1ccc(/C=C/C(=O)Nc2cc(S(=O)(=O)N3CCCCC3)ccc2N2CCCCC2)cc1OC,3.9%,-17.1%,35.4%,-40.4%,12.3%,4.3%[59 µM]
O=C(/C=C/c1ccc(O)c(O)c1)c1ccc(O)cc1O,·,·,·,8.91µM*,-22.9%,·
COCCNc1nc(-c2ccc(OC)cc2)c(-c2ccc(OC)cc2)s1,70.8µM*,?,-2.6%,0.3%,?,?
Cc1cc(C(=O)N/N=C/c2ccc(-c3cccc([N+](=O)[O-])c3)o2)n[nH]1,-18.1%,-17.3%,33.4%,-2.2%,22.4%,-7.6%
Fc1cccc(F)c1-c1nc2c(s1)CCc1onc(-c3ccc(Br)cc3)c1-2,·,-14.2%,-6.2%,14.1µM*,·,·
N#CC1(NC(=O)COc2cccc(C(F)(F)F)c2)CCCCC1,·,·,·,8.1%,·,·
COC(=O)C=CC(=NNc1ccccc1)c1ccccc1,·,-35.2%,-32.0%,-29.1%,·,·
O=C(Cc1cnn(-c2ccccc2)c1)c1ccc(O)c(O)c1O,?,?,?,?,31.6µM*,12.6µM*
Cc1ccc(C(=O)Nc2nnc(NC(=S)Nc3ccccc3)s2)cc1,-12.0%,-21.2%,-22.6%,39.8µM*,-1.8%,?
O=C(CN1CCN(S(=O)(=O)c2ccc(Br)cc2)CC1)c1ccc(O)c(O)c1,?,7.0%,37.3%,?,79.4µM*,10µM*
COc1ccc(C(=O)Oc2cccc(C)c2C)cc1Br,·,·,·,-13.2%,·,·
Cc1cc(C)n(CC(=O)NC2C(=O)N3C(C(=O)O)=C(CSc4nnc(C)s4)CSC23)n1 (stereo unspecified),70.8µM*,25.1µM*,7.0%,-2.4%,56.2µM*,39.8µM*
O=C(c1csc(Nc2ccccc2Cl)n1)N1CCCC1,2.6%,-13.9%,20.8%,-14.7%,79.4µM*,?
c1ccc(-c2ccc(OCCN3CCCC3)cc2)cc1,·,·,·,·,-16.8%,·
c1ccc(CN2CCC[C@H]2c2nc(-c3ccnc(N4CCOCC4)c3)no2)nc1,·,·,·,51.5%[176 µM],·,·
CC(=O)C1=C(c2ccccc2)NC(=S)NC1c1ccc(O)c(O)c1 (stereo unspecified),?,-16.1%,24.2%,?,-20.0%,8.91µM*
